Assay outcomes: PubChem BioAssay, several laboratories
A selection: hits, their analogues and other compounds. The true share with any hit is near 2.5%.
PG9 Ab binder: binders of HIV-1 gp120 antibody PG9, primary screen, biochemical, TR-FRET | inhibition, % at 6.7 µM | hit rate 0.43% among 360,000 | AID 624416, 2012 | TR-FRET gp120-PG9 antibody binding; in the data active means inhibition above about 8.5%
Granule exo inh: LAMP-1 surface exposure blockers, TALL-104 cells – cell-based, flow cytometry, MLPCN library, primary screen | TALL-104 LAMP-1 surface exposure; cells stimulated with thapsigargin and PMA | inhibition, % at 10 µM | hit rate 0.66% among 360,000;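 active means inhibition above about 55%, limit read from the data; inconclusive means no clear call, values can overlap the other calls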
ABCB6 inh MLPCN: ABCB6 transporter inhibitors, primary screen, K562-ABCB6 cells, flow cytometry, MLPCN library. ATP-binding cassette sub-family B member 6 (Homo sapiens), Q9NP58. K562-ABCB6 porphyrin accumulation, 1 h; hits give low values. fluorescence ratio to DMSO, % at 10 µM. hit rate 0.19% among 360,000. AID 602162, 2011;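 active means fluorescence ratio to DMSO below 75%, the collection mean minus 3 SD; inconclusive means too few cells collected in the well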;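 further: signal is porphyrin accumulated inside mitochondria; 100% equals median channel fluorescence of DMSO control wells; lower ratio means ABCB6 inhibition with less porphyrin fluorescence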
Target sequence (Q9NP58 whole entry, looked up): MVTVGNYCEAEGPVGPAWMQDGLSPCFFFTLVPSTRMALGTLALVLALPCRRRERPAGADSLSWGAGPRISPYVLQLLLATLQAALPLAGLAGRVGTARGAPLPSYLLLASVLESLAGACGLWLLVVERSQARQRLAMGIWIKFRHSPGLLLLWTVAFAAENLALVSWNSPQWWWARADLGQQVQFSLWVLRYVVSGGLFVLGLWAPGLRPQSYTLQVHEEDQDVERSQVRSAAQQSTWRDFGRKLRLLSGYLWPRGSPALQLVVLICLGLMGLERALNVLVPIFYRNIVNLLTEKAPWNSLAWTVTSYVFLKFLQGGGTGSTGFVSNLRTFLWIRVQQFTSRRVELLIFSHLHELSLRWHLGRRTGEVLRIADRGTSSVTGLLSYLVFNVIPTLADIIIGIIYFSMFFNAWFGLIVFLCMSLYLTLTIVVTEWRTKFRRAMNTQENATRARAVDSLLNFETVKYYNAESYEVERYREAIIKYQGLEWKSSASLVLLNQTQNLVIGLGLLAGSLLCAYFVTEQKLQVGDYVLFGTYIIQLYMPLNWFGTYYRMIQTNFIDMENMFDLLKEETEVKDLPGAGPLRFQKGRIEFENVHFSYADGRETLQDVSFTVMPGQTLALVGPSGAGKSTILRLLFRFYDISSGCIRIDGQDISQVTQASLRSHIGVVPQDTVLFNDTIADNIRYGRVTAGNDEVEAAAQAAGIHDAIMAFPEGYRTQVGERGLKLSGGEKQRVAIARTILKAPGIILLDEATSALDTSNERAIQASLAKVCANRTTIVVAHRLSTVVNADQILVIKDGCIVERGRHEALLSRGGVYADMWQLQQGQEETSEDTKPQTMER
rCAG binder: binders of r(CAG) RNA repeats, primary screen, biochemical, fluorescence; inhibition, % at 3 µM; hit rate 1.3% among 370,000; AID 651821, 2012; r(CAG) RNA repeat, TO-PRO-1 dye displacement fluorescence;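 active means inhibition above the plate cutoff, the mean of all test compounds on that plate plus 3 SD, cut at about 35% in these data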;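 further: 0% = DMSO alone and 100% = 100 µM mitoxantrone as full dye displacement; higher means more dye released from RNA so lower well fluorescence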
rCAG bind conf: small molecules binding CAG repeat RNA – biochemical, fluorescence, confirmation | shares compounds with rCAG binder | r(CAG) RNA repeat, TO-PRO-1 dye displacement fluorescence | AID 652065, 2013 | hit rate 70% among 4,300 | inhibition, % at 3 µM;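 active means inhibition above a per-plate cutoff, the mean inhibition of sample wells plus 3 SD, cut at about 35% in these data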;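 further: loss of TO-PRO-1 fluorescence as compound displaces dye from 1x1 AA loop RNA; 0% = DMSO only wells and 100% = 100 µM mitoxantrone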
dCAG dye counter: displacement of TO-PRO-1 from CAG DNA duplex, counter-screen for rCAG RNA repeat binder project, biochemical, fluorescence, TO-PRO-1 dye, d(CAG) DNA oligo; shares compounds with rCAG binder; d(CAG) DNA oligo TO-PRO-1 dye displacement; hit rate 94% among 4,300; AID 652068, 2013; inhibition, % at 3 µM;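 active means inhibition above its plate's cutoff, the mean test-well inhibition plus 3 SD, cut at about 4.8% in these data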;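 further: 0% = DNA dye mix with DMSO and 100% = 100 µM mitoxantrone; hits displace the dye from DNA and so lower well fluorescence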
DNA CAG DR: inhibitors of DNA CAG/GTC TO-PRO-1 complex, dose response, counter-screen for rCAG RNA repeat binder project, biochemical, fluorescence, TO-PRO-1 dye. shares compounds with rCAG binder. DNA CAG/GTC duplex TO-PRO-1 dye displacement fluorescence. IC50, µM. hit rate 20% among 250; in the data active means IC50 below about 10 µM
* = called active by the depositor; i = inactive; ? = inconclusive; . = no result given.

SMILES	PG9 Ab binder	Granule exo inh	ABCB6 inh MLPCN	rCAG binder	rCAG bind conf	dCAG dye counter	others
O=C(CNS(=O)(=O)c1ccc([N+](=O)[O-])cc1)N/N=C/c1ccc(O)cc1O	-2	6	100	6	.	.
O=C(/C=C/c1ccc([N+](=O)[O-])cc1)NCCN1C(=O)S/C(=C\c2ccc(F)cc2)C1=O	-2	2	100	3	.	.
O=C1c2ccccc2C(c2nnnn2Cc2ccccc2)N1Cc1ccco1 (stereo unspecified)	-1	1	94	2	.	.
Cc1ccc(-n2c(SCC(=O)Nc3ccc4c(c3)OCO4)nnc2-c2cccs2)cc1	1	-2	112	4	.	.
Cc1noc(NS(=O)(=O)c2ccc(NC(=O)c3cc(S(=O)(=O)Nc4ccc(F)cc4)ccc3Cl)cc2)c1C	1	-3	96	59*	52*	23*
Cc1ccc(-c2nc3ccccc3s2)cc1NC(=S)NC(=O)/C=C/c1ccco1	0	0	98	13	.	.
Cc1ccc(S(=O)(=O)Oc2ccc(C3C4=C(CCCC4=O)N(CCC(=O)O)C4=C3C(=O)CCC4)cc2Cl)cc1	1	0	102	36*	37*	11*
CC1(CCC(=O)N2CCCC(N3CCN(c4cccc(C(F)(F)F)c4)CC3)C2)CC1 (stereo unspecified)	-1	6	100	-11	.	.
O=C(O)c1ccccc1Nc1cccc(OCc2ccc3ccccc3n2)c1	-3	-2	99	70*	71*	31*	DNA CAG DR=i
Cc1cccc(-n2ccc(=O)c(C(=O)Nc3ccc(S(=O)(=O)Nc4nccs4)cc3)n2)c1	0	-2	101	65*	14	6.0*
O=C(Nc1cc(-c2ccccc2)sc1C(=O)O)c1cccc(F)c1	0	20	99	73*	70*	33*	DNA CAG DR=4*
COc1ccc(CN2C(=O)c3ccnn3CC2(C)c2nnnn2-c2c(C)cccc2C)cc1 (stereo unspecified)	.	.	.	3	.	.
O=C(Nc1nnc(C2CC2)o1)c1ccc(S(=O)(=O)N2CCCc3ccccc32)cc1	-1	1	101	36*	32	11*
Cc1ccc(S(=O)(=O)Nc2nc3ccccc3nc2NCc2ccco2)cc1	0	-4	123	-8	.	.
O=C(CSc1nnc(-c2ccc(Cl)cc2)n1Cc1ccco1)Nc1ccc(S(=O)(=O)Nc2nccs2)cc1	.	.	.	77*	69*	32*
Cc1nc(NCCc2ccc(S(N)(=O)=O)cc2)c2c(C)c(C)sc2n1	0	0	93	4	.	.
Cc1cccc(/C=C/C(=O)c2cc(Br)ccc(=O)c2O)c1	-2	5	112	45*	56*	24*
COc1ccc(NC(=O)Cc2ccc(Cl)c(Cl)c2)cn1	1	0	97	-2	.	.
Cc1ccc(S(=O)(=O)Nc2cc(-c3ccccc3)nn2C)cc1Cl	0	1	99	57*	38*	9.9*
CCCOc1ccc(N2C(=O)CC(S/C(N)=N/N=C(\C)c3cccs3)C2=O)cc1 (stereo unspecified)	-1	-4	87	66*	70*	26*	DNA CAG DR=>30
Nc1[nH]c(C(=O)c2ccc(Br)cc2)c(-c2ccccc2Cl)c1C(=O)NCCc1c[nH]c2ccccc12	0	.	.	12	.	.
COc1cc(/C=C/c2ccc3cccc(O)c3n2)c(Br)cc1O	-1	-20	134	48*	45*	21*
O=C1NC(=O)/C(=C\c2ccccc2OCc2ccccc2)S1	0	2	97	69*	58*	20*
CCCNS(=O)(=O)c1ccc(CCC(=O)NCc2ccc3c(c2)OCO3)cc1	0	0	106	-2	.	.
Cc1cccc(N(CC(=O)N/N=C/c2ccc(C(=O)O)cc2)S(=O)(=O)c2ccccc2)c1C	0	-3	98	49*	33	11*
SMILES	PG9 Ab binder	Granule exo inh	ABCB6 inh MLPCN	rCAG binder	rCAG bind conf	dCAG dye counter	others
CC(C)(C)c1ccc(S(=O)(=O)NC(=O)C2(C)CCN2C(=O)CC2CCCC2)cc1 (stereo unspecified)	0	2	92	37*	22	3
Cc1oc2c(c1C(=O)N1CCC(C)CC1)C(=O)c1ccccc1C2=O	0	.	.	3	.	.
CCN(CC)c1ccc(C(=C2C=CC(=[N+](CC)CC)C=C2)c2ccc(S(=O)(=O)O)cc2S(=O)(=O)[O-])cc1	-75	2	98	46*	58*	18*
COc1ccc(S(=O)(=O)/N=C2/NC(=O)/C(=C\c3ccco3)S2)cc1	-1	4	100	65*	44*	12*
CCCCCCCC/C=C\CCCCCCCC(=O)NCCO	0	-5	100	2	.	.
Cc1cc(NS(=O)(=O)c2ccc(NS(=O)(=O)c3ccc(Br)cc3)cc2)no1	0	-2	99	12	.	.
Cc1cc(F)ccc1S(=O)(=O)N1CCCOC1CNC(=O)C(=O)NCc1ccncc1 (stereo unspecified)	0	14	102	2	.	.
O=C(COC(=O)CC1CC2CCC1C2)Nc1cccc(S(=O)(=O)NC2=NCCCCC2)c1 (stereo unspecified)	1	5	97	-4	.	.
CC(=O)OCCCNc1cc(SCc2ccco2)c2nonc2c1[N+](=O)[O-]	-1	-2	103	60*	22	9.8*
c1ccc(Sc2ncnc3ccccc23)cc1	1	-6	95	-8	.	.
O=C(COc1ccc2c(c1)oc(=O)c1ccccc12)N[C@@H](Cc1c[nH]c2ccccc12)C(=O)O	0	-4	99	51*	54*	18*
Cc1ccc(C)c(S(=O)(=O)NC(C)CCc2ccccc2)c1 (stereo unspecified)	1	30	96	-6	.	.
CO[C@H]1C=CO[C@@]2(C)Oc3c(C)c(O)c4c(O)c(c(C=NN5CCN(C)CC5)c(O)c4c3C2=O)NC(=O)C(C)=CC=C[C@H](C)[C@H](O)[C@@H](C)[C@@H](O)[C@@H](C)[C@H](OC(C)=O)[C@@H]1C	-10	0	97	78*	79*	49*
CC1CCCN(CCCOc2ccccc2-c2ccccc2)C1 (stereo unspecified)	-1	4	95	-3	.	.
